Our source for the Potency values is PubChem BioAssay (Tox21).

Structures are written as SMILES. Where “and” joins values, the source holds several entries; their conditions need not be identical. Identical values can stand only once. Inconclusive results are not listed. More than one record can exist for a structure, and the calls need not agree. Calls of active or inactive are those of the source. Calls come from the whole dose curve; as a rule, active = well fitted curve in the direction sought with a large enough effect in the repeat runs; inconclusive = weak or mixed curves; inactive = no such curve, though single readings can be large; an effect the other way counts as inactive or inconclusive.

Assay [1] concerns the target Cytochrome P450 2C19 (Homo sapiens) (UniProt P33261). The assay is described as follows: Cytochrome P450 Family 2 Subfamily C Member 19 (CYP2C19) small molecule antagonists: luciferase reporter qHTS assay (AID 1671197). Note: nearly all actives have a fitted effect of over 65% in size. In a few lines: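 First, compounds are pinned into enzyme-substrate mix and held 10 min at room temperature. Second, NADPH regeneration solution is added and plates incubate 1 h at 37C. Third, detection reagent is added and luminescence read after 20 min.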
For orientation: Reporter assays use an easily measured gene product as a stand-in for the process of interest.

For assay [2], the target named is Cytochrome P450 2C9 (Homo sapiens) (UniProt P11712). The assay is described as follows: Cytochrome P450 Family 2 Subfamily C Member 9 (CYP2C9) small molecule antagonists: luciferase reporter qHTS assay (AID 1671198). Note: nearly all actives have a fitted effect of over 50% in size. In a few lines:
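P450-Glo proluciferin substrate with CYP2C9 enzyme; 10 min RT preincubation, then NADPH regeneration 1 h at 37C; luciferin detection reagent 20 min RT, luminescence in relative luminescence units.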

For assay [3], the target named is Cytochrome P450 1A2 (Homo sapiens) (UniProt P05177). Put plainly: Cytochrome P450 Family 1 Subfamily A Member 2 (CYP1A2) small molecule antagonists: luciferase reporter qHTS assay (AID 1671199). Note: nearly all actives have a fitted effect of over 50% in size. In short, it runs like this: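 Signal from luciferin formed by CYP1A2 from a proluciferin substrate is read as luminescence, expressed in relative luminescence units. Compounds sit with enzyme 10 min, NADPH-driven reaction runs 1 h, all at room temperature.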
Sequence of Cytochrome P450 1A2 (Homo sapiens) (P05177 whole entry, looked up): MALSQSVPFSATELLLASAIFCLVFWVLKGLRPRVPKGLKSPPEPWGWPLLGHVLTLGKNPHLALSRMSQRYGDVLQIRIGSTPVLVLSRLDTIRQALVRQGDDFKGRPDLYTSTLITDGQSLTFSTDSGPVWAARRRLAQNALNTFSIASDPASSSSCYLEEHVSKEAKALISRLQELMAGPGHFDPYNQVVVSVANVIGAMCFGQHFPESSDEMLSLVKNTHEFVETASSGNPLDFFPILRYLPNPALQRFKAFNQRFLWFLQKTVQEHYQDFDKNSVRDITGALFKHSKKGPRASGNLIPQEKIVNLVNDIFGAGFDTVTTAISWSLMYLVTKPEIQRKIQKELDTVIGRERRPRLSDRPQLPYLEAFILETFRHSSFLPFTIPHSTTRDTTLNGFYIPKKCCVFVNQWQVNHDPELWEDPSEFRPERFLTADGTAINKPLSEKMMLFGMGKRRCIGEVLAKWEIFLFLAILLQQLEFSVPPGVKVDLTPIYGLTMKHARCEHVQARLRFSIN

In assay [4] the target is Voltage-gated inwardly rectifying potassium channel KCNH2 (Homo sapiens) (UniProt Q12809). The assay is described as follows: Human Ether-a-go-go-Related Gene (hERG) channel small molecule antagonists: fluorescence cell-based qHTS assay (AID 1671200). Note: nearly all actives have a fitted effect of over 50% in size. In a few lines: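 hERG-U2OS cells plated overnight at 37 C, loaded with FluxOR II dye 1 h at RT in dark; after 10 min, thallium stimulus added. Fluorescence (480/540 nm) read kinetically for 2 min at 1 s intervals.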
Sequence of Voltage-gated inwardly rectifying potassium channel KCNH2 (Homo sapiens) (Q12809 whole entry, looked up): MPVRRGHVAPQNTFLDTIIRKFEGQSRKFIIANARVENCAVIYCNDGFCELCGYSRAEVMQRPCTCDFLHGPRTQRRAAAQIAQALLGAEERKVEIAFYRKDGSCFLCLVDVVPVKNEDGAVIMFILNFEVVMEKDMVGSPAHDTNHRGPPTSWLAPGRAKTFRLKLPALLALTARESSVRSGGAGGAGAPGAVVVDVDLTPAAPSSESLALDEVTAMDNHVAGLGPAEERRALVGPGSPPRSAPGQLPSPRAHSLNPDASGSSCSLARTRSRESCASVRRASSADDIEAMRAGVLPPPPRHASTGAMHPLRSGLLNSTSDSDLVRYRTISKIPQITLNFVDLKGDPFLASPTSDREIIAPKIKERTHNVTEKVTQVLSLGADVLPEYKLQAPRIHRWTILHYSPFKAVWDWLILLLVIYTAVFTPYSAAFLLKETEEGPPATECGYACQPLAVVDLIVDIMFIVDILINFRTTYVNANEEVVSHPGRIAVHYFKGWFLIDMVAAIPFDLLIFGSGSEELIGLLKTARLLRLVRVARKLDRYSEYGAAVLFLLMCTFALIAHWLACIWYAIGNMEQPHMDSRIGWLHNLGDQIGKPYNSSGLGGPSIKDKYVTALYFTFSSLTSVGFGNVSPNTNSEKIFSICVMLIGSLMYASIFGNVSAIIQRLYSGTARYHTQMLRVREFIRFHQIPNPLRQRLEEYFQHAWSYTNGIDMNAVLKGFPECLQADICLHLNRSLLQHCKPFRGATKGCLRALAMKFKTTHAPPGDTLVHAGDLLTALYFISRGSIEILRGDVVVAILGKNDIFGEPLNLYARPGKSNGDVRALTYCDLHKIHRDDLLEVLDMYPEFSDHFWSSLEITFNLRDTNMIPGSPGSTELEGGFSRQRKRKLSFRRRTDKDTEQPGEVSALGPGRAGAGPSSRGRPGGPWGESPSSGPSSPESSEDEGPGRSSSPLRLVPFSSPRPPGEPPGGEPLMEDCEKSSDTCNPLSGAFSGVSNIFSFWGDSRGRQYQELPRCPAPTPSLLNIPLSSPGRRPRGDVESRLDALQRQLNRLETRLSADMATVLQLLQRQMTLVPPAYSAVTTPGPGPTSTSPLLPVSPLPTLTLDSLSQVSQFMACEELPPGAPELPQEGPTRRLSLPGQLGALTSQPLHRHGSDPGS
On the technique in general: The hERG channel carries a current that helps repolarise heart muscle cells.

The target of assay [5] is Cytochrome P450 3A4 (Homo sapiens) (UniProt P08684). Put plainly: Cytochrome P450 Family 3 Subfamily A Member 4 (CYP3A4) small molecule antagonists: luciferase reporter qHTS assay (AID 1671201). Note: nearly all actives have a fitted effect of over 50% in size. In short, it runs like this:
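P450-Glo CYP3A4 luminescent assay: compounds preincubated 10 min at room temperature with enzyme and proluciferin substrate, NADPH regeneration added, 1 h room-temperature reaction, stopped with luciferin detection reagent; luminescence read after 20 min. Ketoconazole positive control.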
Potency is the fitted concentration of half-maximal effect.

Sequence of Cytochrome P450 2C9 (Homo sapiens) (P11712 whole entry, looked up): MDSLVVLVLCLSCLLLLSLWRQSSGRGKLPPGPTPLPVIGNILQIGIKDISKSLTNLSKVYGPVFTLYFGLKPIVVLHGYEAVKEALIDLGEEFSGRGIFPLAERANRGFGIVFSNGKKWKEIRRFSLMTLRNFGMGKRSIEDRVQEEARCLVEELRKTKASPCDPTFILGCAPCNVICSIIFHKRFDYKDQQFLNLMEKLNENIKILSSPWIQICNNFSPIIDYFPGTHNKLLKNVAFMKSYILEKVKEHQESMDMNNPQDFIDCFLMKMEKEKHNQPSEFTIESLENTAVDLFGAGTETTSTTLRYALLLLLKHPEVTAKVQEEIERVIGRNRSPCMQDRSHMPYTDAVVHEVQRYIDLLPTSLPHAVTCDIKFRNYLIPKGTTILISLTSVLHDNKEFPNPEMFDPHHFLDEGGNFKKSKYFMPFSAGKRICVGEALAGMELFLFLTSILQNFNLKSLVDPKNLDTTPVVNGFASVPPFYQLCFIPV
Sequence of Cytochrome P450 3A4 (Homo sapiens) (P08684 whole entry, looked up): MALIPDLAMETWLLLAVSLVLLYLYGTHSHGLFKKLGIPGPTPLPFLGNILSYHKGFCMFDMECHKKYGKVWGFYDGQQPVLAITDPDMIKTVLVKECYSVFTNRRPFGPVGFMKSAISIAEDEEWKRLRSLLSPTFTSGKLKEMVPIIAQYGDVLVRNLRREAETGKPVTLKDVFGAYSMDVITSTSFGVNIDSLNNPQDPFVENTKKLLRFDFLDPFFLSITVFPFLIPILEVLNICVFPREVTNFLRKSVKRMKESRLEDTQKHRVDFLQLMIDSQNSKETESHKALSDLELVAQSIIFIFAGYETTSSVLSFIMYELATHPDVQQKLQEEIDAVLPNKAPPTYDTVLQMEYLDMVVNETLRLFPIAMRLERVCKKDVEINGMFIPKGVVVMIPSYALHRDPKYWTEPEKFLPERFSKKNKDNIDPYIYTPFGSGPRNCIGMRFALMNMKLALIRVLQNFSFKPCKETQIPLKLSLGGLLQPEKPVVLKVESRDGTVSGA
Sequence of Cytochrome P450 2C19 (Homo sapiens) (P33261 whole entry, looked up): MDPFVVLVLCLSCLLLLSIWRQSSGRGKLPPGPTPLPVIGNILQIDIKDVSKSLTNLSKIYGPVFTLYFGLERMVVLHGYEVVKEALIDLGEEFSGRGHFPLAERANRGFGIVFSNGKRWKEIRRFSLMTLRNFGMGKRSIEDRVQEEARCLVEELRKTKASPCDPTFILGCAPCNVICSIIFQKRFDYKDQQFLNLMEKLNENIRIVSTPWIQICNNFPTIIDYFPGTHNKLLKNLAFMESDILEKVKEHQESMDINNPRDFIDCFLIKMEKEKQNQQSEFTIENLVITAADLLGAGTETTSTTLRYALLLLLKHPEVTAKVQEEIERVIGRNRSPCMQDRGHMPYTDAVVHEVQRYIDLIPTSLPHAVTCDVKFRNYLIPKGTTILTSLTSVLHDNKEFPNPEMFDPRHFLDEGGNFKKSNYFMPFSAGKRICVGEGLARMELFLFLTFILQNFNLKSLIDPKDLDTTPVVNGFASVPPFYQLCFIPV

With `C#C[C@]1(OC(C)=O)CC[C@H]2[C@@H]3CCC4=C/C(=N/O)CC[C@@H]4[C@H]3CC[C@@]21CC`, the values for the Potency in assay [1] and in assay [2] were 4.36 µM (active) and 11 µM (active), respectively. Moreover, the Potency entry in assay [3] and in assay [4] was “inactive” each time.

Turning to `CCO[C@@H]1O[C@H](C(COCc2ccccc2)OCc2ccccc2)[C@H](OCc2ccccc2)[C@H]1O` (some centres undefined), the Potency is 4.9 µM (active) in assay [1] and 8.71 µM (active) in assay [2]. The Potency result in assay [3] and in assay [4] was “inactive” throughout.

For `CCCCC(CC)CN1CN(CC(CC)CCCC)CC(C)(N)C1` (centres undefined), the Potency entry in assay [1], in assay [2] and in assay [3] was “inactive” throughout. For the same compound, the Potency in assay [4] is 2.68 µM (active).

For `Cc1nc2n(c(=O)c1CCN1CCC(c3noc4cc(F)ccc34)CC1)CCCC2`, the Potency entry in assay [1] and in assay [2] was “inactive” throughout.

Take `OC/C=C/CO`: the Potency result in assay [1], in assay [2], in assay [3], in assay [4] and in assay [5] was “inactive” in each case.

On to `Cc1c2ccccc2c(C)c2c1ccc1ccccc12`, for which the Potency is 4.98 µM (active) and 3.99 µM (active) in assay [1]; 22.2 µM (active) and 25.2 µM (active) in assay [2]; 626 nM (active) and 1.78 µM (active) in assay [3]; 22.2 µM (active) and 20 µM (active) in assay [5]. The Potency entry in assay [4] is “inactive”.

`Cc1c(F)c(N2CCNC(C)C2)cc2c1c(=O)c(C(=O)O)cn2C1CC1` (centres undefined): the Potency result in assay [1], in assay [2], in assay [3], in assay [4] and in assay [5] was “inactive” in each case.

On to `O=C(/C=C/c1ccc(O)c(O)c1)O[C@@H](C(=O)O)[C@@H](OC(=O)/C=C/c1ccc(O)c(O)c1)C(=O)O`, for which the Potency result in assay [1], in assay [2], in assay [3], in assay [4] and in assay [5] was “inactive” each time.

Regarding `Cc1nc(-c2ccc(Cl)cc2)oc1COC(C)(C)C(=O)O`, the Potency entry in assay [1], in assay [2], in assay [3], in assay [4] and in assay [5] was “inactive” each time.

As for `CC(C)=CCC1=C(O)c2ccccc2C(=O)C1=O`, the Potency was 28.1 µM (active) in assay [1], 31.6 µM (active) in assay [2] and 11.2 µM (active) in assay [3]. Further, the Potency entry in assay [4] and in assay [5] was “inactive” each time.

For `CC/C=C\CCCCCO`, the Potency result in assay [1], in assay [2], in assay [3], in assay [4] and in assay [5] was “inactive” each time.

Take `COc1cc(C)ccc1O`: the Potency in assay [1] is 56.4 µM (active); in assay [3], 39.9 µM (active). Further, the Potency result in assay [2], in assay [4] and in assay [5] was “inactive” throughout.

For `COc1cc(S(=O)(=O)O)c(C)cc1N=Nc1c(O)ccc2cc(S(=O)(=O)O)ccc12`, the Potency in assay [1] was 79.6 µM (active); in assay [2], 39.9 µM (active); in assay [3] it was 35.6 µM (active). Also, the Potency result in assay [4] and in assay [5] was “inactive” each time.

With `CC(CO)Oc1ccccc1` (centres undefined), the Potency in assay [1] is 36.7 µM (active). In addition, the Potency result in assay [2], in assay [3], in assay [4] and in assay [5] was “inactive” in each case.

Turning to `COC(=O)c1ccccc1C`, the Potency result in assay [1], in assay [2], in assay [3], in assay [4] and in assay [5] was “inactive” throughout.

For the compound `CN(C)Cc1ccccc1O`, the Potency entry in assay [1], in assay [2], in assay [3], in assay [4] and in assay [5] was “inactive” in each case.

With `Nc1nc(-c2ccccc2)cs1`, the Potency is 5.01 µM (active) in assay [1], 11.2 µM (active) in assay [2], 8.91 µM (active) in assay [3] and 5.62 µM (active) in assay [5]. Further, the Potency result in assay [4] is “inactive”.

As to `Oc1ccccc1O`, the Potency in assay [1] is 80.6 µM (active) and inactive. The Potency entry in assay [2], in assay [3], in assay [4] and in assay [5] was “inactive” throughout.

With `Cc1cccc(C(=O)O)c1O`, the Potency result in assay [1], in assay [2], in assay [3], in assay [4] and in assay [5] was “inactive” throughout.

Turning to `CC1(C)CCC[C@]2(C)[C@H]3CC(=O)O[C@]3(C)CC[C@@H]12`, the Potency in assay [1] was 39.9 µM (active); in assay [2], 39.9 µM (active); in assay [3], 44.8 µM (active); in assay [4], 38.9 µM (active); in assay [5], 31.7 µM (active).

Turning to `CCN(CCN)c1cccc(C)c1`, the Potency in assay [1] was 7.17 µM (active) and 35.6 µM (active); in assay [2] it was 40.3 µM (active) and 56.4 µM (active); in assay [3] it was 11.4 µM (active) and 20 µM (active); in assay [4], 24.5 µM (active); in assay [5], 12.7 µM (active) and 35.6 µM (active).

Take `c1ccc(SSc2ccccc2)cc1`: the values for the Potency in assay [1], in assay [2] and in assay [3] were 22.6 µM (active), 31.9 µM (active) and 3.19 µM (active), respectively. The Potency entry in assay [4] and in assay [5] was “inactive” in each case.

Consider `Cc1c(N)cccc1C(F)(F)F`, for which the Potency result in assay [1], in assay [2], in assay [4] and in assay [5] was “inactive” throughout. For the same compound, the Potency in assay [3] was 13.8 µM (active).

For the compound `O=S(=O)(O)c1ccc(N=Nc2c(O)ccc3ccccc23)cc1`, the Potency in assay [1] was 11.2 µM (active); in assay [2] it was 31.7 µM (active); in assay [3], 31.7 µM (active); in assay [5] it was 35.6 µM (active). In assay [4], the Potency result is “inactive”.

For `S=C([S-])NCCNC(=S)[S-].S=C([S-])NCCNC(=S)[S-].[Mn+2].[Zn+2]`, the values for the Potency in assay [1], in assay [2] and in assay [3] were 4.36 µM (active), 3.09 µM (active) and 15.5 µM (active), respectively. Also, the Potency result in assay [4] and in assay [5] was “inactive” throughout.

Consider `O=C(O)[C@H](O)[C@@H](O)[C@H](O[C@@H]1O[C@H](CO)[C@H](O)[C@H](O)[C@H]1O)[C@H](O)CO`, for which the Potency result in assay [1], in assay [2], in assay [3], in assay [4] and in assay [5] was “inactive” in each case.

As to `[Cu+]`, the Potency in assay [1] was 2.24 µM (active); in assay [2], 11.2 µM (active); in assay [3], 39.9 µM (active); in assay [5], 39.9 µM (active). Further, the Potency result in assay [4] is “inactive”.
